PKA-R1A activ: activators of PKA-R1A holoenzyme, primary screen, biochemical, fluorescence polarization, Cy5-IP20, bovine R1A, mouse PKAc; activation, % at 11.4 µM; PKA-R1A dissociation; scaled: DMSO 0%, 113 µM cGMP 100%; 340,000 compounds, 0.083% hits; cAMP-dependent protein kinase type I-alpha regulatory subunit (Bos taurus) + …; AID 504707, 2011;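 active means percent activation above the mean of all tested compounds plus 3 SD, cut at about 19% in these data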;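 further: higher means more PKAc released from R1A so a rise in polarization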
CendR NRP1 mod: modulators of CendR peptide binding to NRP-1, primary screen, biochemical, fluorescence polarization, uHTS; 360,000 compounds, 0.85% hits; inhibition, % at 25 µM; FAM-RPARPAR peptide binding to NRP-1; AID 602438, 2012;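 active means inhibition or corrected inhibition above about 18%, plus a signal ratio from 0.5 to 1.5, limit read from the data, passing the limit was not always enough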
VLA-4 inh: inhibition in human VLA-4 binding assay, primary screen, VLA-4 allosteric modulator project, MLPCN library, flow cytometry, VLA-4 expressing cells. ligand binding flow cytometry. AID 2557, 2010. 330,000 compounds, 0.2% hits. Integrin alpha-4 (Homo sapiens), P13612. inhibition, % (about 7 µM as worked out from the volumes in the protocol)
PKA-R2B act: activators of PKA-R2B holoenzyme, primary screen, biochemical, fluorescence polarization, Cy5-IP20, human; PKA-R2B holoenzyme dissociation; R2B truncated from residue 108, S112A mutant; 0% DMSO only, 100% 113 µM cGMP; cAMP-dependent protein kinase catalytic subunit beta (Homo sapiens) + cAMP-dependent …; activation, % at 11.4 µM; 340,000 compounds, 0.079% hits;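 active means activation above a cutoff set at the mean over all compounds plus 3 SD, cut at about 18% in these data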;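 further: higher means more holoenzyme dissociation and a rise in polarization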
ATG4B inhibitor: ATG4B protease inhibitors, primary screen, biochemical, fluorescence, uHTS; Cysteine protease ATG4B (Homo sapiens), Q9Y4P1; ATG4B cleavage of LC3-PLA2, NBD-HPC fluorescence, 1 h; inhibition, % at 8.33 µM; 340,000 compounds, 0.51% hits; AID 504462, 2011; in the data active means inhibition above about 40%
ATG4B confirm: ATG4B protease inhibitors, retest, confirmation, biochemical, fluorescence, single concentration. inhibition, % at 8.33 µM. 320 compounds, 92% hits. ATG4B protease fluorescent substrate cleavage assay. shares compounds with ATG4B inhibitor; in the data active means inhibition above about 39%
PLA2 counter: PLA2 enzyme inhibition, counter-screen for ATG4B inhibitor project, biochemical, single concentration, uHTS hits; shares compounds with ATG4B inhibitor; purified PLA2, NBD-C6-HPC fluorescence, 45 min; inhibition, % at 8.33 µM; 1,600 compounds, 66% hits
Numbers without * were called inactive; nt = no result shown. Sampled rows, rich in hits. Any-hit rate of the full collection: about 1.6%. Unless noted, no stated cut-off is given here; in the data, active means inhibition above about 50%; inactive means the rest.

SMILES	PKA-R1A activ	CendR NRP1 mod	VLA-4 inh	PKA-R2B act	ATG4B inhibitor	PLA2 counter	others
Cc1ccccc1/C=N/Nc1ccnc2cc(Cl)ccc12	12	-2	14	5	48*	39	ATG4B confirm=65*
COc1cc([N+](=O)[O-])cc(/C=C2/SC(=S)N(Cc3ccccc3)C2=O)c1O	-11	-156	-401	-7	49*	75*
CCOC(=O)c1ccccc1NC(=O)CSc1nc(N)cc(=O)[nH]1	-1	1	2	2	2	nt
O=C(O)CC/C(=C\c1ccc(N2CCCC2)c([N+](=O)[O-])c1)c1nc2ccccc2s1	2	-2	-1	3	83*	83*
Cc1ccc(C(=O)OCC(=O)N2CCNC2=O)c(C)c1	-4	0	nt	-3	8	nt
Cc1nn(CC(=O)NC(=O)NC2CCCCC2C)c(=O)c(C#N)c1C (stereo not drawn)	4	-9	10	-10	-9	nt
Cn1c(COc2ccc(C(=O)O)cc2)nc2ccccc21	-4	14	7	-9	-3	nt
COc1ccc([C@H]2CC(=O)C=C(c3ccccc3-c3ccccc3)C2)cc1	-15	17	-38	-3	42*	58*
COC(=O)C(Sc1nc(C)cc(C)c1C#N)c1ccccc1 (stereo not drawn)	-8	10	12	-21	50*	56*
Cc1ccccc1S(=O)(=O)Nc1nc2ccccc2nc1N1CCc2ccccc2C1	-4	-10	-3	4	43*	29	ATG4B confirm=62*
CC(C)(C)OC(=O)N1CCCC(C(=O)Nc2cccc(C(=O)N3CCCCC3)c2)C1 (stereo not drawn)	-8	-22	nt	-3	1	nt
COC(=O)c1cc(S(=O)(=O)N2CCOCC2)c(Cl)cc1N1CCOCC1	3	-10	6	-3	-7	nt
COc1ccc(N(CC(=O)Nc2ccc(C)cc2)S(=O)(=O)c2c(C)noc2C)cc1	-2	0	0	6	-1	nt
Cc1ccsc1C(=O)NCCC(c1ccccc1)c1ccccc1	2	5	5	-12	41*	49
Cc1sc2nc(SCc3nnc(-c4cccs4)o3)n(C3CCCC3)c(=O)c2c1C	0	-8	24	10	44*	66*
Cc1cccc(CNC(=O)C(C)n2nc(C)c3c(C)n(-c4ccccc4)nc3c2=O)c1 (stereo not drawn)	6	2	5	-6	10	nt
Cc1cccc(C(=O)Nc2sc(-c3ccccc3)cc2C(=O)O)c1	-16	-17	-12	-4	68*	75*
COc1ccc(CCC(=O)Nc2c(C)n(C)n(-c3ccccc3)c2=O)cc1	-13	12	0	-1	-1	nt
Cn1c(=O)c2cc(NC(=O)CCc3ccccc3)ccc2n1-c1ccccc1F	nt	-11	nt	nt	nt	nt
CC(C)C[C@@H]1Cc2[nH]c(=S)[nH]c(=O)c2[C@H](C)O1	nt	5	nt	nt	nt	nt
C[C@H](CO)N1C[C@H](C)[C@@H](CN(C)S(=O)(=O)c2ccc(F)cc2)Oc2ccc(NC(=O)C3CC3)cc2C1=O	-1	5	9	-11	-6	nt
Cn1cc([C@]2(O)C(=O)Nc3ccc(F)cc32)c2ccccc21	nt	0	nt	nt	nt	nt
CCOc1cc2c3c(c1)C1(Nc4ccccc4S1)C(=O)N3C(C)(C)CC2C (stereo not drawn)	0	-9	7	7	43*	28
COC(=O)c1cc(C)nc2c1C(=O)C(=O)C=C2N1CCOCC1	-14	29*	-5	-6	75*	-12	ATG4B confirm=32
CCOc1ccc2nc(SCC(=O)NC3CCCc4ccccc43)sc2c1 (stereo not drawn)	-3	5	-2	-3	50*	44
SMILES	PKA-R1A activ	CendR NRP1 mod	VLA-4 inh	PKA-R2B act	ATG4B inhibitor	PLA2 counter	others
CCOC(=O)c1c(C)nc2c(c1-c1ccccc1)C(=O)c1ccccc1-2	20*	-3	-14	10	79*	71*
O=C(O)c1ccc(/C=C2/SC(=S)N(Cc3ccccc3)C2=O)cc1	-12	-8	-35	9	4	nt
CN(CC(=O)Nc1ccc(C#N)cc1)CC(=O)Nc1ccc(N2CCOCC2)cc1	4	5	-2	4	41*	2
COc1cc(/C=C2\S/C(=N/S(=O)(=O)Cc3ccccc3)NC2=O)c([N+](=O)[O-])cc1OC	-6	-39	0	-11	-4	nt
COc1ccc(CN2C(=O)C(CC(=O)NCCN3CCOCC3)CC(C(=O)N3CCCCCC3)=C2C)cc1 (stereo not drawn)	nt	-8	nt	nt	nt	nt
CCOC(=O)c1oc2ccccc2c1CSc1nnnn1-c1ccc(OC)cc1	9	2	10	3	1	nt
CC(C)c1ccc(NC2CCCN(C(=O)c3ccc(N4CCOCC4)cc3)C2)cc1 (stereo not drawn)	-8	5	2	1	77*	82*
Cc1cccc(N2C(=O)CN(Cc3cccs3)C2=S)c1	-3	0	-5	-4	52*	74*
Cc1cc(N/N=C/c2ccccc2Cl)nc(NCc2ccccc2)n1	2	-3	-7	9	85*	91*
COC(=O)C(C(=O)OC)c1ccccc1CNS(=O)(=O)c1ccc(C)cc1	nt	-7	nt	nt	nt	nt
O=C(CSCc1c(Cl)cccc1Cl)Nc1ccccc1-c1ccccc1	-3	6	26	-3	74*	80*
Cc1ccc(NC(=O)COC(=O)c2cccnc2Cl)cc1S(=O)(=O)N1CCOCC1	-10	14	16	-14	-3	nt
S=C(Nc1ccc(Cl)c(Cl)c1)NC1CCCCC1	13	-8	8	-7	48*	40
CCN1CCSc2ccc(C(=O)NCc3ccccc3C)cc21	-3	-1	-18	-4	44*	59*
COc1ccc(-c2noc(CCC(=O)NCCCN3CCC(Cc4ccccc4)CC3)n2)cc1	0	-3	17	-9	-18	nt
